In PubChem BioAssay:
Active and inactive are the calls of the source.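 Rule for the calls: active = inhibition at or above 50% relative to wild type and mutant plate controls; inactive = inhibition below 50%.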

Assay: loss of swimming-algae plug formation – whole organism, Chlamydomonas reinhardtii, WT vs cilia-less mutant, absorbance, 96-well, primary screen (AID 463189);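 note: 0% = wild type cc124 cells in DMSO and 100% = ciliumless bld1 mutant cells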
Conditions: Chlamydomonas reinhardtii gravitaxis, OD600 absorbance, 2 days; at 10 µM; hits give high values

SMILES	inhibition
CCOC(=O)c1c(-c2cccs2)csc1NC(=O)CCCC(=O)O	16.8% (inactive)
Fc1ccc(-c2cnc[nH]2)cc1	-0.515% (inactive)
CCOC(=O)c1[nH]c2ccc(Br)cc2c1NC(=O)CNC	-9.05% (inactive)
COc1ccc(C2(CN(C(C)=O)C(C)=O)CCCC2)cc1OC	-15.3% (inactive)
COc1ccccc1C1C(C#N)=C(N)Oc2cc(C)n(Cc3ccccn3)c(=O)c21 (centres undefined)	7.42% (inactive)
Cc1ccc(C(=O)/C=C/Nc2cccc(O)c2)cc1	37.3% (inactive)
O=C(C1CC1(c1ccccc1)c1ccccc1)N1CCOCC1 (centres undefined)	35% (inactive)
COC(=O)CNC(=O)c1c(C)cc(=O)oc1C	28.5% (inactive)
COc1ccc(CCn2c(=N)c(C(=O)NCc3ccco3)cc3c(=O)n4ccccc4nc32)cc1	-7.81% (inactive)
Nc1nc(NC(=O)c2cccs2)nn1-c1ccccc1	-2.85% (inactive)
Cc1c(O)c(CN2CCCC(C)C2)cc2c3c(c(=O)oc12)CCC3 (centres undefined)	0.622% (inactive)
COc1ccc(CCn2c(=N)c(C#N)cc3c(=O)n4ccccc4nc32)cc1	32.6% (inactive)
Cn1c(SCC(=O)N2CCOCC2)nnc1-c1cccc(NC(=O)c2ccccc2F)c1	20.3% (inactive)
O=C(NC1CCS(=O)(=O)C1)c1c(NC(=O)C2COc3ccccc3O2)sc2c1CCCC2 (centres undefined)	30.5% (inactive)
COC(=O)C(NC(C)=O)(Nc1nc2ccc(S(C)(=O)=O)cc2s1)C(F)(F)F (centres undefined)	-13% (inactive)
COc1ccc2c(c1)C1(C)CC(C)(C)N2C(=O)N1c1ccccc1 (centres undefined)	4.76% (inactive)
CCCCCn1c2nc3ccccc3nc2c2c(=O)n(CC(C)C)cnc21	16.4% (inactive)
Nc1nnnn1/N=C/c1ccccn1	26.1% (inactive)
Cc1nnc2n(-c3ccccc3)c(=O)c3c4c(sc3n12)CCCC4	24.9% (inactive)
CCc1nc2sc3c(c2c(=O)o1)CCCC3	8.78% (inactive)

SMILES	inhibition
CCOC(=O)CNC(=O)Nc1ccccc1C(=O)OC	-5.32% (inactive)
COc1ccc(C(=O)NCCCCCC(=O)O)cc1OC	32.7% (inactive)
CCOC(=O)C1=C(CSc2nc(C)cc(C)c2C#N)OC(N)=C(C#N)C1c1cccs1 (centres undefined)	8.41% (inactive)
COc1cc(NC(=O)NC(C)(C(F)(F)F)C(F)(F)F)cc(OC)c1OC	14.3% (inactive)
COC(=O)C(NC(C)=O)(Nc1ccccn1)C(F)(F)F (centres undefined)	-7.72% (inactive)
CC1(C)CNC(=O)c2sc(N3CCOCC3)nc2C1	0.902% (inactive)
CCOC(=O)c1ccc(CC2S/C(=C(\C#N)C(C)=O)NC2=O)cc1 (centres undefined)	13.1% (inactive)
CC(=Nc1cccc(O)c1)c1sc2ccccc2c1O	-2.68% (inactive)
COc1cccc(N2C(=O)C(O)=C(C(C)=O)C2c2ccc(OC)c(OC)c2)c1 (centres undefined)	-2.64% (inactive)
O=S(=O)(c1ccc2ccccc2c1)N(CC(O)CN1CCOCC1)c1ccccc1 (centres undefined)	143% (active)
Cc1c(O)c(CN2CCCCC2)cc2c3c(c(=O)oc12)CCC3	1.32% (inactive)
O=S(=O)(NCc1cccnc1)c1cccc2nsnc12	-1.56% (inactive)
Cc1cc(O)c(C(C)C)cc1N=C1CSC(=O)N1	-20% (inactive)
Cc1nc2sc(C#N)c(N)c2c2c1CCCC2	3.68% (inactive)
N#C/C(C(=O)N1CCOCC1)=C1/SC(Cc2ccccc2)C(=O)N1c1ccccc1 (centres undefined)	-6.43% (inactive)
CN(CC(O)COc1ccc(OCC(O)CN(C)C2CCCCC2)cc1)C1CCCCC1 (centres undefined)	3.04% (inactive)
Cn1c(=O)[nH]c(=O)c2c1nc(N(CCO)Cc1ccccc1)n2Cc1ccccc1Cl	31.2% (inactive)
Cc1nn(-c2ccccc2)c2c1C(=O)NC(=O)C(C)(C)C2	-12.8% (inactive)
Cc1ccc(-n2ncc3c(N4CCN(c5ccccc5)CC4)ncnc32)c(C)c1	2.19% (inactive)
